# Source: ChEMBL document CHEMBL3988442, “University of Dundee, Small-Polar-MMV Screening Library” (2021)
# The campaign covered roughly 66,000 compounds. About 960 (1.5%) showed an effect of 50% or more. What follows is part of a selection rich in strong results, with near analogues and random picks from the rest.
# System: Trypanosoma brucei
# Test: Trypanosoma brucei 72 hour study
# Format: functional, organism-based
# Parameters: scale not given: in the data most compounds retested in dose-response had high values
structure (smiles),measurement,setting,value
Cc1nc(CN2C(=O)CCC23CCN(Cc2ccccn2)CC3)cs1.O=C(O)C(F)(F)F.O=C(O)C(F)(F)F,Percent Effect,"30.3 µM, […]",-6.926%
COCCN1C(=O)C[C@H]2[C@H]1CCN2Cc1ccc(OC)cc1.O=C(O)C(F)(F)F,Percent Effect,"30 µM, 30.03 µM",-19.5%
CC(C)CN1CCC(NC(=O)c2ccc(Cl)cc2Cl)CC1,Percent Effect,"30 µM, 30.03 µM",-12.53%
Cc1ncc(CNCCO)c2cc(C(=O)c3ccc(Br)cc3)oc12.Cl,Percent Effect,"30 µM, 30.03 µM",-4.371%
COCC1CN(CCc2ccc(OC)c(OC)c2)Cc2c1cnn2C (stereo unspecified),Percent Effect,"30.3 µM, […]",-2.73%
CCOCC1CN(CCc2ccccc2)Cc2c1cnn2C (stereo unspecified),Percent Effect,"30.3 µM, […]",62.26%
CCOCC1CN(CCOCc2ccccc2)Cc2c1cnn2C (stereo unspecified),Percent Effect,"30.3 µM, […]",-79.88%
O=C(O)C(F)(F)F.O=C1N(CC2CCCC2)CCC12CCN(c1ncc(F)cn1)CC2,Percent Effect,"30.3 µM, […]",-27.57%
Fc1ccccc1Sc1ccccc1CNC1=NCCN1.I,Percent Effect,"30 µM, 30.03 µM",6.107%
Cn1cccc1C(=O)N1C[C@@H]2C[C@@H](c3nc(C4CC4)cs3)O[C@@H]2C1.O=C(O)C(F)(F)F,Percent Effect,"30 µM, 30.03 µM",-16.96%
COc1ccc(-n2ccc(C(=O)NCCN3CCCCCC3)n2)cc1,Percent Effect,"30.3 µM, […]",53.03%
same,Percent Effect,"10 mM, 10 mM as filed; unlikely as a test dose",-44.94%
COc1ccc(-n2ccc(C(=O)NCCN3CCC(C)CC3)n2)cc1,Percent Effect,"30.3 µM, […]",26.29%
same,Percent Effect,"10 mM, 10 mM as filed; unlikely as a test dose",24.76%
COc1ccc(-n2ccc(C(=O)NCCN3CCCCC3)n2)cc1,Percent Effect,"30.3 µM, […]",-2.952%
same,Percent Effect,"10 mM, 10 mM as filed; unlikely as a test dose",-24.45%
CC1CCCN(CCNC(=O)c2ccn(-c3ccc(F)cc3)n2)C1 (stereo unspecified),Percent Effect,"30.3 µM, […]",63.43%
same,Percent Effect,"10 mM, 10 mM as filed; unlikely as a test dose",1.661%
CC1CCCN(CCNC(=O)c2ccn(-c3cccc(F)c3)n2)C1 (stereo unspecified),Percent Effect,"30.3 µM, […]",1.994%
same,Percent Effect,"10 mM, 10 mM as filed; unlikely as a test dose",11.39%
CC1CCCN(CCNC(=O)c2ccn(-c3ccccc3)n2)C1 (stereo unspecified),Percent Effect,"30 µM, 30.03 µM",26.82%
CCCn1[nH]cc/c1=N\C(=O)CN1CCc2cnc(C(C)C)nc2C1,Percent Effect,10 µM,-28.74%
CCc1ocnc1C(=O)N1CCOC(c2nc(C)n[nH]2)C1 (stereo unspecified),Percent Effect,10 µM,-27.2%
same,Percent Effect,"30.3 µM, […]",-13.47%
Cc1ccc(CN2Cc3nnn(C)c3C(COCc3ccccc3)C2)s1.O=C(O)C(F)(F)F (stereo unspecified),Percent Effect,"30.3 µM, […]",-18.47%
Cn1cc(-c2ncc3c(c2C(=O)O)CCN(CC2CC2)C3)cn1.O=C(O)C(F)(F)F.O=C(O)C(F)(F)F,Percent Effect,"30.3 µM, […]",-26.37%
COCCC1(CNC(=O)Nc2ccnc(C)c2)CCCC1,Percent Effect,"30 µM, 30.03 µM",5.014%
CN(C)c1ncc(I)c(C2CCCN2C)n1.Cl (stereo unspecified),Percent Effect,"30.3 µM, […]",-5.31%
CCc1cnc(CN(C)C2CCN(CCn3cc(C#N)cn3)C2)o1 (stereo unspecified),Percent Effect,"30.3 µM, […]",-0.7137%
Cl.Cn1nc(C2CCN(C(=O)Cc3ccsc3)CC2)c2cccnc21,Percent Effect,"30.3 µM, […]",16.05%
CCS(=O)(=O)CC(=O)NC(C)c1ccc(F)cc1F (stereo unspecified),Percent Effect,"30.3 µM, […]",-61.88%
Cc1ccc(C)c(CS(=O)(=O)CC(=O)Nc2ccc(F)cc2F)c1,Percent Effect,"30.3 µM, […]",17.81%
Cc1ccc(C)c(CS(=O)(=O)CC(=O)NC(C)c2ccc(F)cc2F)c1 (stereo unspecified),Percent Effect,"30.3 µM, […]",56.23%
CCC[C@@H]1CN(C(=O)c2cc3ccccc3s2)C[C@H]1NS(C)(=O)=O,Percent Effect,"30.3 µM, […]",55.32%
CCC[C@@H]1CN(C(=O)c2cnc3ccccc3c2)C[C@H]1NS(C)(=O)=O,Percent Effect,"30.3 µM, […]",-86.77%
CS(=O)(=O)NC1CCN(C(=O)c2cc3ccccc3s2)C1 (stereo unspecified),Percent Effect,"30.3 µM, […]",-42.34%
CNc1ncc2c(n1)CN(c1cccc(OC)c1)C2=O,Percent Effect,"30.3 µM, […]",5.042%
O=C(CN1C(=O)CCC1=O)NCCc1nc(C2CC2)cc(C(F)(F)F)n1,Percent Effect,"30 µM, 30.03 µM",-18.17%
Clc1ccc(C2(CNC3=NCCN3)CCCCC2)cc1.I,Percent Effect,"30 µM, 30.03 µM",18.91%
CC(C)C(C)N(Cc1ccccn1)Cc1ccco1 (stereo unspecified),Percent Effect,"30 µM, 30.03 µM",-27.64%
CCc1ccc(CN(Cc2ccco2)C(C)C(C)C)nc1 (stereo unspecified),Percent Effect,"30 µM, 30.03 µM",-19.36%
CC(C)C(C)N(Cc1cnc2ccccc2n1)Cc1ccco1 (stereo unspecified),Percent Effect,"30 µM, 30.03 µM",81.63%
CCc1c(C)nc(N)nc1N1CCCC(c2nc(CCOC)no2)C1 (stereo unspecified),Percent Effect,"30 µM, 30.03 µM",-46.14%
C[C@@H]1CN(Cc2cccc(F)c2)C[C@]12CCN(Cc1cccnc1)C2=O.O=C(O)C(F)(F)F.O=C(O)C(F)(F)F,Percent Effect,"30.3 µM, […]",-74.2%
CCc1nnc2n1CCN(Cc1ncc(-c3ccc(Cl)cc3)o1)C2,Percent Effect,"30.3 µM, […]",-0.05411%
Cc1cc(C[C@@H]2CCC[C@H]2NCc2ccccc2F)on1.O=C(O)CC(O)(CC(=O)O)C(=O)O,Percent Effect,"30.3 µM, […]",34.89%
Cc1cc(C[C@@H]2CCC[C@H]2NCc2ccccc2C)on1.O=C(O)CC(O)(CC(=O)O)C(=O)O,Percent Effect,"30.3 µM, […]",-2.54%
CCCOc1ccccc1CN[C@@H]1CCC[C@H]1Cc1cc(C)no1.O=C(O)CC(O)(CC(=O)O)C(=O)O,Percent Effect,"30.3 µM, […]",97.97%
NC(=O)Cn1cc(NC(=O)NCCN2CCc3ccccc3C2)cn1,Percent Effect,10 µM,-24.97%
O=C(NC[C@H]1CCCC[C@H]1O)c1ccc2nc(-c3ccco3)[nH]c2c1,Percent Effect,"30.3 µM, […]",17.46%
same,Percent Effect,"10 mM, 10 mM as filed; unlikely as a test dose",-68.89%
O=C(NC[C@H]1CCCC[C@H]1O)c1cccc2[nH]c(-c3cccs3)nc12,Percent Effect,"30.3 µM, […]",101.4%
same,Percent Effect,"10 mM, 10 mM as filed; unlikely as a test dose",77.67%
O=C(NC[C@H]1CCCC[C@H]1O)c1cccc2[nH]c(-c3ccco3)nc12,Percent Effect,"30.3 µM, […]",13.65%
same,Percent Effect,"10 mM, 10 mM as filed; unlikely as a test dose",-65.92%
Cc1ccc(CN2C[C@@H](OCc3csc(C)n3)[C@H]3COC[C@H]32)s1.O=C(O)C(F)(F)F,Percent Effect,"30 µM, 30.03 µM",-8.753%
COc1ccc(CNC2CCc3ncnn3C2)cc1OCC1CC1 (stereo unspecified),Percent Effect,"30 µM, 30.03 µM",-28.92%
Cc1occc1-c1nc(NC2CCCC2)ncc1-c1ccccn1,Percent Effect,"30.3 µM, […]",66.93%
Cc1cc(-c2cnc(NC3CC3)nc2-c2ccoc2C)on1,Percent Effect,"30.3 µM, […]",6.625%
Cc1cc(-c2cnc(NC3CCCC3)nc2-c2ccco2)on1,Percent Effect,"30.3 µM, […]",60.69%
Cc1cc(-c2cnc(NC3CCCCC3)nc2-c2ccco2)on1,Percent Effect,"30.3 µM, […]",43.12%
Cc1cc(-c2cnc(NC3CC3)nc2-c2ccco2)on1,Percent Effect,"30.3 µM, […]",20.38%
Cc1cc(-c2cnc(NC3CCCC3)nc2-c2ccoc2C)on1,Percent Effect,"30.3 µM, […]",30.38%
Cc1cc(-c2cnc(NC3CCCC3)nc2-c2ccc(C)o2)on1,Percent Effect,"30.3 µM, […]",59.7%
Cc1cc(-c2cnc(NC3CCCC3)nc2-c2ccoc2)on1,Percent Effect,"30.3 µM, […]",19.37%
Cc1cc(-c2cnc(NC3CC3)nc2-c2ccc(C)o2)on1,Percent Effect,"30 µM, 30.03 µM",25.68%
CN(Cc1ccc2c(c1)OCCO2)Cc1nc2c(cnn2C)c(=O)[nH]1,Percent Effect,"30.3 µM, […]",4.999%
CS(=O)(=O)N1CCO[C@@H]2CCN(Cc3ccncc3)CC[C@H]21.O=C(O)C(F)(F)F.O=C(O)C(F)(F)F,Percent Effect,"30.3 µM, […]",-50.12%
COc1ccc(Cl)cc1S(=O)(=O)N1C[C@@H]2CC[C@H](C1)N(C)C2=O,Percent Effect,"30 µM, 30.03 µM",12.03%
O=C(O)C(F)(F)F.O=c1ccc2c(n1CC1CCOCC1)CCN(Cc1ccoc1)CC2,Percent Effect,"30 µM, 30.03 µM",-13.76%
COCCNC(=O)[C@H]1CN(Cc2cccs2)C[C@H]2OCC[C@@H]12.O=C(O)C(F)(F)F,Percent Effect,"30 µM, 30.03 µM",-47.27%
Cc1ccc(CN2C[C@@H]3CCCO[C@@H]3[C@H](N(C)Cc3ccco3)C2)s1.O=C(O)C(F)(F)F.O=C(O)C(F)(F)F,Percent Effect,"30 µM, 30.03 µM",26.16%
COCCN1CCOCC12CCN(c1cnccn1)CC2.O=C(O)C(F)(F)F,Percent Effect,"30.3 µM, […]",-82.27%
Cn1c(C2CC2)nc2c1CCN(CCOc1ccccc1C#N)C2,Percent Effect,"30.3 µM, […]",73.03%
same,Percent Effect,"10 mM, 10 mM as filed; unlikely as a test dose",81.28%
Cn1c(C2CC2)nc2c1CCN(CCOc1ccc(C#N)cc1)C2,Percent Effect,"30 µM, 30.03 µM",41.84%
Cn1c(C2CC2)nc2c1CCN(CCOc1cccc(F)c1)C2,Percent Effect,"30.3 µM, […]",33.25%
same,Percent Effect,"10 mM, 10 mM as filed; unlikely as a test dose",-49.38%
Cc1cc(CN2CCN(C(=O)NC(C)Cn3ccnc3)CC2)on1 (stereo unspecified),Percent Effect,"30.3 µM, […]",-36.86%
O=C(N1CCOCC1)[C@@]12CCO[C@@H]1CCN(C1CCC1)C2.O=C(O)C(F)(F)F,Percent Effect,"30 µM, 30.03 µM",-13.96%
O=C(N1CCCO1)[C@@]12CCO[C@@H]1CCN(C1CCCCC1)C2.O=C(O)C(F)(F)F,Percent Effect,"30 µM, 30.03 µM",51.2%
O=C(N1CCOCC1)[C@@]12CCO[C@@H]1CCN(C1CCCCC1)C2.O=C(O)C(F)(F)F,Percent Effect,"30 µM, 30.03 µM",-10.39%
Cc1nnn2c1COC(CNCc1nccs1)C2.O=C(O)C(F)(F)F (stereo unspecified),Percent Effect,"30 µM, 30.03 µM",2.897%
Cc1cnn(CCNCC(O)COc2cc(Cl)ccc2Cl)c1 (stereo unspecified),Percent Effect,10 µM,13.76%
Cc1ccc(-c2ccccc2CC2(C(=O)NC(C)C)CCCNC2)cc1 (stereo unspecified),Percent Effect,"30.3 µM, […]",73.8%
O=C(NCCO)C1(Cc2ccccc2-c2ccncc2)CCOCC1,Percent Effect,"30.3 µM, […]",-12.36%
CC(C)NC(=O)C1(Cc2ccccc2-c2ccccc2)CCCNC1 (stereo unspecified),Percent Effect,"30.3 µM, […]",-11.23%
CC(C)NC(=O)C1(Cc2ccccc2-c2cncnc2)CCCNC1 (stereo unspecified),Percent Effect,"30.3 µM, […]",-17.52%
CC(C)CNC(=O)C1(Cc2ccccc2-c2cccs2)CCNC1 (stereo unspecified),Percent Effect,"30.3 µM, […]",100.9%
Cl.O=C(N1CCCC1)C1(Cc2ccc(-c3cccs3)cc2)CCNC1 (stereo unspecified),Percent Effect,"30.3 µM, […]",100.9%
O=C(NC1CC1)C1(Cc2ccccc2-c2ccncc2)CCOCC1,Percent Effect,"30.3 µM, […]",-2.257%
CC(C)NC(=O)C1(Cc2ccccc2-c2cccs2)CCNC1 (stereo unspecified),Percent Effect,"30.3 µM, […]",100.3%
NC(=O)C1(Cc2ccccc2-c2cncnc2)CCCNC1 (stereo unspecified),Percent Effect,"30.3 µM, […]",-3.769%
CC(C)CNC(=O)C1(Cc2ccccc2-c2ccccc2)CCNC1 (stereo unspecified),Percent Effect,"30.3 µM, […]",-113.5%
Cl.O=C(O)C1(Cc2ccc(-c3cccs3)cc2)CCNC1 (stereo unspecified),Percent Effect,"30.3 µM, […]",15.36%
Cl.O=C(O)C1(Cc2cccc(-c3cccs3)c2)CCCNC1 (stereo unspecified),Percent Effect,"30.3 µM, […]",-23.63%
COc1ccccc1CN(C)C(=O)CN1CC(n2nc(C)cc2C)C1,Percent Effect,"30 µM, 30.03 µM",35.21%
CCC(NC(=O)C1CCN(S(C)(=O)=O)CC1)c1ccc(OC)cc1 (stereo unspecified),Percent Effect,"30 µM, 30.03 µM",-21.57%
Cl.O=C(NCc1ccccc1F)C1=NOC2(CCNC2)C1 (stereo unspecified),Percent Effect,"30 µM, 30.03 µM",32.02%
O=C(O)C(F)(F)F.O=C(O)C(F)(F)F.c1cncc(OCC2CN(Cc3nccs3)Cc3nccn3C2)c1 (stereo unspecified),Percent Effect,"30.3 µM, […]",-9.916%
C[C@@H]1CN(C2CCN(Cc3nn(C)c4cccc(Cl)c34)CC2)C[C@H](C)O1,Percent Effect,"30.3 µM, […]",10.53%
